# According to PubChem BioAssay (NCATS):
# Results filed as inconclusive are left out. Entries that show only a call come without a potency. The source made the active and inactive calls. Unless noted, the call rests on the fitted dose curve; in most records, active means well fitted curve in the direction sought with a large enough effect; inconclusive means small, poorly fitted or top-dose-only effect, or another doubt; inactive means no such curve, though single readings can be large; an effect the other way counts as inactive or inconclusive.
# Legend:
# [1] = S16 Schwann cell PMP22 intronic element beta-lactamase assay (AID 624044; calls by dose curve; further: nearly all actives have a fitted effect of over 15% in size)
# Summary of the method: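 Beta-lactamase reporter under a PMP22 intronic regulatory element in stable S16 rat Schwann cells; 24 h compound exposure. 460 nm blue signal normalized between DMSO (0%) and potassium clavulanate, with 535 nm FRET tracking viability; curves classed by r2 and response.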
# [2] = qHTS assay for small molecule activators of the p53 signaling pathway (AID 651743; active means well fitted activation curve with a large enough effect in the signal ratio, not every such curve was filed as active; the % refers to the signal ratio); conditions: HCT-116 p53RE-bla, beta-lactamase FRET ratio, 16 h; activation: stronger effect = higher value
# Summary of the method: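 After 16 hours compound treatment at 37 C, HCT-116 cells stably expressing p53RE-driven beta-lactamase were loaded with LiveBLAzer B/G FRET substrate for 2 hours at room temperature. Fluorescence intensity served as the p53 activation read-out.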
# [3] = qHTS assay for small molecule activators of the nuclear factor-kappa B (NF-kB) signaling pathway (AID 651749; active means well fitted activation curve with a large enough effect in the signal ratio; the % refers to the signal ratio); conditions: NF-kB-bla ME-180 cells, beta-lactamase FRET ratio, 16 h; stronger effect = higher value
# Summary of the method: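 Activation measured after 16 hr compound treatment at 37C, 5% CO2, of 2,000 ME-180 cells/well stably expressing an NF-kB response element–driven beta-lactamase reporter, via FRET-disruption fluorescence.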
# [4] = qHTS assay for small molecule disruptors of the mitochondrial membrane potential - 1 hr assay (AID 651754; calls by dose curve; further: nearly all actives have a fitted effect of over 35% in size)
# Summary of the method: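 Loss of mitochondrial potential shifts the cationic dye from red mitochondrial aggregates to green cytoplasmic monomers. Cells (HepG2) are treated with compound for 1 hr before a 30 min dye incubation at 37C.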
# [5] = qHTS assay for small molecule disruptors of the mitochondrial membrane potential - 5 hr assay (AID 651755; calls by dose curve; further: nearly all actives have a fitted effect of over 40% in size)
# Summary of the method: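 Membrane-potential dye readout: red aggregate (540 ex/590 em) versus green monomer (490 ex/535 em) fluorescence after 30 min dye loading, following 5 hr compound exposure at 37C of overnight-plated HepG2 cells.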
# [6] = biological target: Tumor necrosis factor (Homo sapiens) (UniProt P01375); assay: qHTS assay to identify small molecules that stimulate Tumor Necrosis Factor-alpha (TNF-alpha) secretion (AID 651757; active means well fitted curve in the direction sought with a large enough effect in the signal ratio; the % refers to the signal ratio; further: potency means the concentration at half of the fitted maximal effect)
# Chain of Tumor necrosis factor (Homo sapiens) (P01375 whole entry, looked up): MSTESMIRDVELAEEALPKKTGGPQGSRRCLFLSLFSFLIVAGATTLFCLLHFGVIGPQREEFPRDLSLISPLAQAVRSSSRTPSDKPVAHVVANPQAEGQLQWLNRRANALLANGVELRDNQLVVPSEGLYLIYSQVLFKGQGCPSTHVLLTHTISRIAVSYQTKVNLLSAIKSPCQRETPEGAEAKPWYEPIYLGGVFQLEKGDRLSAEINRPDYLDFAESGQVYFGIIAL
# Summary of the method: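 Human monocytic THP-1 cells are plated, treated with compound and held at 37 C for 17 hrs. Labeled anti-TNF-alpha antibody mixture is then added; after 3 hr at room temperature, TR-FRET signal reports secreted TNF-alpha.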
# [7] = qHTS assay for environmental chemicals that activate the Aryl hydrocarbon Receptor (AhR) signaling pathway (AID 651777); conditions: 1A2-DRE human hepatoma cells, luciferase, 24 h; activation: stronger effect = higher value; further: nearly all actives have a fitted effect of over 15% in size
# Summary of the method: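 Quantitative HTS in stably transfected human liver-derived cells whose luciferase gene sits downstream of the CYP1A2 promoter and dioxin response element. After 24 hr exposure at 37 C, One-Glo luminescence was measured.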
# [8] = biological target: Peroxisome proliferator-activated receptor alpha (Homo sapiens) (UniProt Q07869); assay: qHTS assay for small molecule agonists of the peroxisome proliferator-activated receptor alpha (PPARalpha) signaling pathway (AID 651778); conditions: PathHunter PPARalpha complementation, chemiluminescence, 6 h; stronger effect = higher value
# Chain of Peroxisome proliferator-activated receptor alpha (Homo sapiens) (Q07869 whole entry, looked up): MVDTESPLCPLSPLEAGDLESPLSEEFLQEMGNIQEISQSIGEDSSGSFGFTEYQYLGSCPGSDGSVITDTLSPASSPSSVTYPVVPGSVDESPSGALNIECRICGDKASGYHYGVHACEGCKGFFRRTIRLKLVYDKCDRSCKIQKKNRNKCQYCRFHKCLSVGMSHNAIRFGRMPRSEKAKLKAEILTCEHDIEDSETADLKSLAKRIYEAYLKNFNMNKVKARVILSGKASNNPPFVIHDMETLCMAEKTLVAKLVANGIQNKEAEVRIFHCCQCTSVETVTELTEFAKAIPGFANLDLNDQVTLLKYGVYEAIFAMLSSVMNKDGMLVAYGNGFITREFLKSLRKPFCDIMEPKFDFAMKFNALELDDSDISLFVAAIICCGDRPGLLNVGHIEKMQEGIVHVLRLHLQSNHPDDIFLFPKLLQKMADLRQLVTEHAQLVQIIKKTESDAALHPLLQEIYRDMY
# Summary of the method: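 Chemiluminescence from complemented enzyme reported PPARalpha activation in cells after 6 hr of compound treatment at 37 C. The detection reagent was incubated for 60 min at room temperature, and compounds were scored as agonists.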
# [9] = qHTS assay for small molecule agonists of the antioxidant response element (ARE) signaling pathway measured by Nrf2-dependant transcriptional activity (AID 720636; active means well fitted curve in the direction sought with a large enough effect in the repeat runs; an effect the other way counts as inactive or inconclusive)
# Summary of the method: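 Quantitative HTS format in HepG2 cells stably expressing an ARE-luciferase reporter; 16 hr compound treatment at 37 C, luciferase signal detected with ONE-Glo.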
# [10] = qHTS assay for small molecule antagonists of the retinoid-related orphan receptor gamma (ROR-gamma) signaling pathway - cell viability counter screen (AID 720652; active means well fitted curve in the direction sought with a large enough effect in the repeat runs; an effect the other way counts as inactive or inconclusive;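 further: CHO reporter cells with doxycycline-induced ROR-gamma expression; compound exposure lasted 16 hr before ATP read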)
# Summary of the method: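 Steps: seed CHO cells bearing TET-inducible ROR and ROR response element-luciferase; rest 5 hr at 37 C; add compound, then doxycycline; incubate 16 hr; add CellTiter-Glo and read luminescence as ATP-based viability.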
# [11] = qHTS assay for small molecule agonists of the antioxidant response element (ARE) signaling pathway measured by Nrf2-dependant transcriptional activity - cell viability counter screen (AID 720653; active means well fitted curve in the direction sought with a large enough effect in the repeat runs; an effect the other way counts as inactive or inconclusive); conditions: ARE-bla HepG2 viability, CellTiter-Glo ATP luminescence, 16 h; stronger effect = lower value
# Summary of the method: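 Cytotoxicity counter screen: intracellular ATP quantified by CellTiter-Glo luminescence in the same ARE-bla HepG2 plates, after 16 h compound exposure and a 2 h beta-lactamase substrate step.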
# [12] = qHTS assay for cell viability of HEK293 cells (AID 743288); conditions: ATP luminescence (CellTiter-Glo), 18 h, stronger effect = lower value; further: nearly all actives have a fitted effect of over 50% in size
# Summary of the method: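 Viable-cell counts were inferred from luciferase-based ATP content in HEK293 cells seeded at 2,000/well, pre-incubated ≥5 h, then dosed with DMSO-solubilised compounds for 18 h at 37 C.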
# [13] = qHTS assay for cell viability of the p53RE-bla HCT-116 cell line (AID 743292); further: nearly all actives have a fitted effect of over 55% in size
# Summary of the method: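 Viability of compound-treated p53RE-bla HCT-116 cells is taken from ATP-dependent luciferase luminescence. Treatment lasts 16 h at 37 C after a 5 h settling period; detection follows 30 min at room temperature.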
# [14] = qHTS to identify inhibitors of the type 1 interferon - major histocompatibility complex class I in skeletal muscle: primary screen against the NCATS Mechanism Interrogation Plate v5.0 (MIPE) Libary (AID 1347411); further: nearly all actives have a fitted effect of over 65% in size
# Summary of the method: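 Seed engineered human myoblasts (HLA-B HiBit) in medium without dexamethasone containing 4 ng/ml IFN-beta; after 1 hr add compound titrations (top 46 uM final). Incubate 24 hrs at 37 C, lyse 10 min with HiBiT reagent, read luminescence.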
# [15] = Primary qHTS for inhibitors of nuclear receptor binding SET domain protein 2 (NSD2) in an isogenic RCH-ACV NSD2 p.E1099K mutant (9B) (AID 1645876); further: nearly all actives have a fitted effect of over 70% in size
# [16] = Primary qHTS for inhibitors of nuclear receptor binding SET domain protein 2 (NSD2) in an RCH-ACV wild type WT cells (2C) (AID 1645877); further: nearly all actives have a fitted effect of over 70% in size
# [17] = biological target: Glutathione peroxidase 1 (Homo sapiens) (UniProt P07203); assay: Primary qHTS Assay for Inhibitors of Recombinant Selenoprotein Glutathione Peroxidase 1 (GPX1) (AID 1845191); further: nearly all actives have a fitted effect of over 65% in size
# Chain of Glutathione peroxidase 1 (Homo sapiens) (P07203 whole entry, looked up): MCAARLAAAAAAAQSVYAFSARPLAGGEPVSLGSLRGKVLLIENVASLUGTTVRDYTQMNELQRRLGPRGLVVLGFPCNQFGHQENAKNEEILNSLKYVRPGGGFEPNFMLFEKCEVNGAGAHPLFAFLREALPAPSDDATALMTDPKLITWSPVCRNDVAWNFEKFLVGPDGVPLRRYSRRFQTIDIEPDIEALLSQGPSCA
# Summary of the method: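 NADPH consumption tracked by fluorescence at 340/450 nm between t=0 and t=15 min, room temperature. Final mix: 10 nM GPX1, 100 nM glutathione reductase, 1 mM GSH, 0.5 mM NADPH, 0.5 mM cumene hydroperoxide, 0.01% BSA; 30 min compound–enzyme preincubation.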
# [18] = biological target: Phospholipid hydroperoxide glutathione peroxidase GPX4 (Homo sapiens) (UniProt P36969); assay: Primary qHTS Assay for Inhibitors of Recombinant Selenoprotein Glutathione Peroxidase 4 (GPX4) (AID 1845192); conditions: outcome: dose series up to 50 µM unless noted; further: nearly all actives have a fitted effect of over 65% in size
# Chain of Phospholipid hydroperoxide glutathione peroxidase GPX4 (Homo sapiens) (P36969 whole entry, looked up): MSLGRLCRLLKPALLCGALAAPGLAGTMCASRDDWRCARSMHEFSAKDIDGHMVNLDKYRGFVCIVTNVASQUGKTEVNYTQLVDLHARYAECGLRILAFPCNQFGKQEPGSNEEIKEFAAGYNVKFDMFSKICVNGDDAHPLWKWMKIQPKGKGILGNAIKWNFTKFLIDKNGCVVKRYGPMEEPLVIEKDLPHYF
# Summary of the method: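 NADPH consumption followed by fluorescence at 340/450 nm, t=0 and after 15 min at room temperature. Reaction started with cumene hydroperoxide (0.5 mM final) after 30 min compound–GPX4 preincubation; final 200 nM GPX4, 100 nM GR, 1 mM GSH, 0.5 mM NADPH.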
# [19] = qHTS drug screen for cell cycle checkpoint inhibitors in PARPi-resistant BRCA-mutant ovarian cancer cell lines. (AID 1963452; calls by dose curve); conditions: PEO1/OlaR viability, CellTiter-Glo luminescence, 96 h, stronger effect = lower value
# Summary of the method: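 PEO1, PEO4 and PEO1/OlaR ovarian cancer cells, 600 per well, exposed 96 h at 37C to a dilution series. Viability read by CellTiter-Glo luminescence, normalized to DMSO and empty wells; activity summarized as Z-AUC.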
# [20] = qHTS profiling for inhibitors of Plasmodium falciparum proliferation (AID 504749); further: nearly all actives have a fitted effect of over 60% in size; conditions: P. falciparum in erythrocytes, SYBR Green DNA, 72 h; at 28.7 µM (top of the series); parasite line A
# Summary of the method: (§1)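 SYBR Green fluorescence of parasite DNA, read after lysis and overnight dark incubation, measured growth over 72 h in erythrocyte culture at 0.3% parasitemia and 2.5% hematocrit. Data normalised to DMSO and 0.29 uM artemisinin, with plate-drift correction.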
# 7G8 = assay: as above; conditions: P. falciparum in erythrocytes, SYBR Green DNA, 72 h; series mostly up to 28.7 µM
# Summary of the method: as §1
# AA1029 = assay: as above; conditions: P. falciparum in erythrocytes, SYBR Green DNA, 72 h; series mostly up to 28.7 µM
# Summary of the method: as §1
# AS120 = assay: as above; conditions: P. falciparum in erythrocytes, SYBR Green DNA, 72 h; series mostly up to 28.7 µM
# Summary of the method: as §1
# ATS189 = assay: as above; conditions: P. falciparum in erythrocytes, SYBR Green DNA, 72 h; series mostly up to 28.7 µM
# Summary of the method: as §1
# ATS95 = assay: as above; conditions: P. falciparum in erythrocytes, SYBR Green DNA, 72 h; series mostly up to 28.7 µM
# Summary of the method: as §1
# C2A = assay: as above; conditions: P. falciparum in erythrocytes, SYBR Green DNA, 72 h; series mostly up to 28.7 µM
# Summary of the method: as §1
# CP185 = assay: as above; conditions: P. falciparum in erythrocytes, SYBR Green DNA, 72 h; series mostly up to 28.7 µM
# Summary of the method: as §1
# CP191 = assay: as above; conditions: P. falciparum in erythrocytes, SYBR Green DNA, 72 h; series mostly up to 28.7 µM
# Summary of the method: as §1
# CP192 = assay: as above; conditions: P. falciparum in erythrocytes, SYBR Green DNA, 72 h; series mostly up to 28.7 µM
# Summary of the method: as §1
# CP194 = assay: as above; conditions: P. falciparum in erythrocytes, SYBR Green DNA, 72 h; series mostly up to 28.7 µM
# Summary of the method: as §1
# CP201 = assay: as above; conditions: P. falciparum in erythrocytes, SYBR Green DNA, 72 h; series mostly up to 28.7 µM
# Summary of the method: as §1
# CP203 = assay: as above; conditions: P. falciparum in erythrocytes, SYBR Green DNA, 72 h; series mostly up to 28.7 µM
# Summary of the method: as §1
# CP211 = assay: as above; conditions: P. falciparum in erythrocytes, SYBR Green DNA, 72 h; series mostly up to 28.7 µM
# Summary of the method: as §1
# CP217 = assay: as above; conditions: P. falciparum in erythrocytes, SYBR Green DNA, 72 h; series mostly up to 28.7 µM
# Summary of the method: as §1
# CP237 = assay: as above; conditions: P. falciparum in erythrocytes, SYBR Green DNA, 72 h; series mostly up to 28.7 µM
# Summary of the method: as §1
# CP238 = assay: as above; conditions: P. falciparum in erythrocytes, SYBR Green DNA, 72 h; series mostly up to 28.7 µM
# Summary of the method: as §1
# CP247 = assay: as above; conditions: P. falciparum in erythrocytes, SYBR Green DNA, 72 h; series mostly up to 28.7 µM
# Summary of the method: as §1
compound,measurement,setting,value
C[C@@H]1[C@H](O)[C@@H](C)/C=C/C=C/C=C/C=C/C=C/C=C/C=C/[C@H](O[C@@H]2O[C@H](C)[C@@H](O)[C@H](N)[C@@H]2O)C[C@@H]2O[C@](O)(C[C@@H](O)C[C@@H](O)[C@H](O)CC[C@@H](O)C[C@@H](O)CC(=O)O[C@H]1C)C[C@H](O)[C@H]2C(=O)O,outcome,[1],inactive
same,activation,[2],0.804% (inactive)
same,activation,[3],-0.187% (inactive)
same,Potency,[4],inactive
same,Potency,[5],inactive
same,Potency,[6],42.2 µM (active)
same,activation,[7],0.282% (inactive)
same,max response,[8],6.84% (inactive)
same,outcome,[9],inactive
same,outcome,[10],inactive
same,max response,[11],-15.2% (inactive)
same,max response,[12],-1.04% (inactive)
same,Potency,[13],inactive
same,Potency,[14],inactive
same,Potency,[15],inactive
same,Potency,[16],inactive
same,Potency,[17],inactive
same,Potency,[18],inactive
same,Z-AUC,[19],1.47 (inactive)
same,Z-AUC,[19]; measured here: PEO1 parental Z-AUC,1.65
same,Z-AUC,[19]; measured here: PEO4 Z-AUC,1.61
same,"activity, negative = inhibition",[20],-1.42% (inactive)
same,Potency,7G8,inactive
same,Potency,AA1029,inactive
same,Potency,AS120,inactive
same,Potency,ATS189,inactive
same,Potency,ATS95,inactive
same,Potency,C2A,inactive
same,Potency,CP185,inactive
same,Potency,CP191,inactive
same,Potency,CP192,inactive
same,Potency,CP194,inactive
same,Potency,CP201,inactive
same,Potency,CP203,inactive
same,Potency,CP211,inactive
same,Potency,CP217,inactive
same,Potency,CP237,inactive
same,Potency,CP238,inactive
same,Potency,CP247,inactive
